# Compound activity: PubChem, National Center for Advancing Translational Sciences (NCATS)
# Shown are actives, neighbours in structure and some others; about 1.2% of the full set was active somewhere.
# Tb PGK inh – qHTS Assay to Find Inhibitors of Phosphoglycerate Kinase | Phosphoglycerate kinase, glycosomal (Trypanosoma brucei brucei), P07378 | PGK/GAPDH coupled, Kinase-Glo luminescence, 60 min | Potency, µM (titrated, usually from 57.5 µM), for the others: at the highest dose activity change, negative = inhibition, most hits filed as inhibitors | actives 0.043% (n = 380,000) | AID 602233, 2012; further: potency means the concentration at half of the fitted maximal effect; nearly all actives have a fitted effect of over 60% in size
#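 Recombinant glycosomal PGK reaction used 1,3-bisphosphoglycerate generated in-well by GAPDH (100nM final) in 100mM TEA pH 7.6, 5mM MgCl2, 0.01% Tween-20. After 60 minutes at room temperature, ATP was read by Kinase-Glo Plus luminescence end-point.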
# GCN5L2 inh – qHTS Assay for Inhibitors of GCN5L2. Potency, µM (titrated, usually from 58.9 µM), without a hit: top-dose activity change, negative = inhibition, hits mostly inhibitors. Histone acetyltransferase KAT2A (Homo sapiens), Q92830. actives 0.21% (n = 390,000). GCN5L2 HAT assay, ThioGlo1 CoA-SH fluorescence. AID 504327, 2011; further: potency means the concentration at half of the fitted maximal effect
#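 Titration-based screen in which CoA formation is detected via maleimide probe ThioGlo1 (50uM) turning fluorescent on thiol reaction; substrates H3(1-25) 75uM and acetyl-CoA 70uM, GCN5L2 20nM, 20 min incubation at room temperature.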
# Pin1 inhibitor – qHTS Assay to Find Inhibitors of Pin1; Peptidyl-prolyl cis-trans isomerase NIMA-interacting 1 (Homo sapiens), Q13526; Pin1 FP peptide displacement, HiFluor488, 10 min; Potency, µM (top dose mostly 115 µM), inactives show at the top dose activity, negative = inhibition, hits mostly inhibitors; actives 0.009% (n = 390,000); active means well fitted inhibition curve with a large enough effect in the polarisation, with a control signal flat, not every such curve was filed as active; inconclusive means small, poorly fitted or top-dose-only effect, or effect the other way, or a change in a side signal; inactive means no such curve, though single readings can be large or run the other way; the % refers to the polarisation; further: potency means the concentration at half of the fitted maximal effect
# Target sequence (Q13526 whole entry, looked up): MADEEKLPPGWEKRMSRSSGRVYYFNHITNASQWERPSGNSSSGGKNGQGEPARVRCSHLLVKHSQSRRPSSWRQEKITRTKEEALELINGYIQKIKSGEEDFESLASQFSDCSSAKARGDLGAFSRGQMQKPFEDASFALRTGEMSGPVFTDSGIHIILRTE
# KCNH2 WT inh – qHTS for Inhibitors of KCHN2 3.1: Wildtype qHTS. Voltage-gated inwardly rectifying potassium channel KCNH2 (Homo sapiens), Q12809. actives 0.37% (n = 340,000). U2OS, BacMam KCNH2, thallium flux FluxOr; stronger effect = lower value. AID 720551, 2013. activity change, % at 1.84 µM;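 active means maximum activity change below -70%; inconclusive means maximum activity change between -70% and -50%; inactive means maximum activity change above -50%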
#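 U2OS cells transduced with wild-type KCNH2 virus are loaded with FluxOr dye for 45 min, and thallium flux is measured in kinetic reads before and after stimulation buffer. Rate constants are normalized to DMSO controls.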
# RGS4 inhibitor – Inhibitors of Regulator of G Protein Signaling (RGS) 4: qHTS; Regulator of G-protein signaling 4 (Homo sapiens), P49798; Transcreener GDP fluorescence polarization, RGS4-accelerated GTP hydrolysis; Potency, µM (doses to about 114 µM), without a hit: top-dose activity change, negative = inhibition, usual class: inhibitors; actives 0.039% (n = 390,000); AID 504845, 2011; further: potency means the concentration at half of the fitted maximal effect; nearly all actives have a fitted effect of over 75% in size
# Target sequence (P49798 whole entry, looked up): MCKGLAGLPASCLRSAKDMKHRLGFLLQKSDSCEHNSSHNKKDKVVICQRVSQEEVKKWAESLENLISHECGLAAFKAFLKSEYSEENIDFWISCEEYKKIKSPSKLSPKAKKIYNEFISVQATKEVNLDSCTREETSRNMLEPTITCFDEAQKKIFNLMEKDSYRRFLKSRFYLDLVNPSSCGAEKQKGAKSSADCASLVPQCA
#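 MLSMR compounds (23 nl, pin-transferred) preincubated 10 min at room temperature with a 500nM (2x) first reagent, then RGS4 at 900nM (2x) plus Transcreener GDP mix added; fluorescence polarization (620/688 nm) read before and after 90 min at 30 °C.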
# KCNH2 3.1 inh – qHTS for Inhibitors of KCHN2 3.1: Mutant qHTS. AID 720553, 2013. Potassium voltage-gated channel subfamily H member 2, brain isoform KCNH2 3.1 (human). activity change, % (tested at about 1.8 µM). actives 0.95% (n = 340,000). U2OS KCNH2 3.1, thallium flux FluxOr; stronger effect = lower value;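 active means maximum activity change below -70%; inconclusive means maximum activity change from -70% to -50%; inactive means maximum activity change above -50%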;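 further: thallium influx rate constant from kinetic fluorescence after stimulation buffer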
#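 Measured as rate of thallium-driven FluxOr signal in transduced U2OS cells carrying the 3.1 channel, read kinetically for 2 min upon stimulation; values are rate constants scaled to DMSO control wells.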
# The depositor's hits bear a star; i = inactive; ? = inconclusive; / = no result shown; ! = repeats disagree; [ ] = another dose, or the depositor's remark. Unless noted, the call rests on the fitted dose curve; in most records, active means well fitted curve in the direction sought with a large enough effect; inconclusive means small, poorly fitted or top-dose-only effect, or another doubt; inactive means no such curve, though single readings can be large; an effect the other way counts as inactive or inconclusive. On the % scale 0 is the no-effect control and ±100 the full control effect.
SMILES,Tb PGK inh,GCN5L2 inh,Pin1 inhibitor,KCNH2 WT inh,RGS4 inhibitor,KCNH2 3.1 inh
Cc1cc(O)c(C(c2ccccc2)N2CCN(c3ccccc3)CC2)c(=O)n1Cc1ccco1 (configuration not stated),9%,-7%,3%,/,-9%,/
CCOC(=O)c1[nH]c2c(c1Cc1ccccc1)C(=O)CC(c1ccc(OC)cc1)C2 (configuration not stated),-3%,-16%,43%,/,5%,/
COc1ccccc1NS(=O)(=O)c1cccc(C(=O)NC2CCN(Cc3ccccc3)CC2)c1,-6%,1%,4%,25,8%,-6
CCCCNC(=O)CN1CCN(Cc2ccc3cc(OC)ccc3c2)CC1,/,-3%,-3%,-15,2%,-84*
O=C(Cc1nc2ccccc2[nH]1)c1ccc([N+](=O)[O-])cc1,-8%,-10%,1%,37,-19%,13
Cc1ccc(S(=O)(=O)N2CCN(Cc3ccccc3C(F)(F)F)CC2)cc1,-6%,1.6µM*,-1%,-2,12%,-32
Cn1c(=O)c(-c2ccc(F)c(F)c2)nc2cncnc21,/,-15%,/,/,/,/
Cc1cccc(C2c3[nH]c4ccccc4c3CCN2Cc2cccn2-c2ncccn2)c1 (configuration not stated),0%,-3%,?,?,-15%,?
O=c1oc2ccccc2c(Nc2cccc(O)c2)c1[N+](=O)[O-],5%,-1%,?,-20,26%,-6
O=C(Nc1ccc(F)cc1)Nc1ccc(N2CCCC2)c(S(=O)(=O)Nc2ccccc2Cl)c1,2%,-12%,5%,-8,6%,-114*
Cc1ccccc1CCN(CC(=O)NCc1ccc(F)cc1)C(=O)c1csnn1,-7%,-4%,-3%,-2,-12%,-16
COc1cccc(C(=O)NC2CC3CCCC(C2)N3Cc2ccc(F)cc2)c1 (configuration not stated),1%,/,/,30,/,-25
COc1ccc(-c2nnc3n2N=C(C)CS3)cc1,i,3%,-5%,-3,-1%,-2
O=[N+]([O-])c1cc(CN2CCCC2)ccc1Sc1ccc(Cl)cc1,i,-2%,9%,26,-36%,-92*
CCOC(=O)c1nnn(CC(=O)N2N=C(c3ccc(Cl)cc3)CC2c2ccc(OC)cc2)c1C(=O)OCC (configuration not stated),-2%,1%,3%,-76*,3%,?
Cc1noc(C)c1-c1ccc2ncnc(NCc3ccccc3Cl)c2c1,/,/,-2%,/,/,/
COc1cc(COc2cc(N)c(Cl)cc2C(=O)CCC2CCN(CCNS(C)(=O)=O)CC2)cc(OC)c1,/,-18%,/,/,130%[56.9 µM],/
COc1ccc(SCC(Cc2ccccc2)N2CCN(CCc3ccccc3)CCC2=O)cc1 (configuration not stated),/,/,24%,/,-12%,/
O=C1CCN(Cc2ccccc2)CCN1[C@H](CO)c1ccccc1,-7%,0%,-4%,5,20%,11
COc1cc(NC(=O)CN2CCCCCC2)cc(OC)c1,i,-4%,-9%,-2,16%,-10
O=C(NCCc1ccccc1)c1nnc(CS(=O)(=O)c2ccccc2)o1,-5%,4.5µM*,33%,-11,20%,11
COc1cc2c(cc1OC)C(c1ccc(-c3ccc(Cl)cc3Cl)o1)=NCC2,2%,-7%,5%,-4,?,-115*
COc1ccccc1NC(=O)Cn1cc(C#N)c2ccccc21,i,-8%,-4%,-254*,-2%,5
COc1ccc2[nH]cc(CC(N)C(=O)O)c2c1 (configuration not stated),/,-13%,/,/,40%[56.9 µM],/
O=C(NC1CCCCC1)c1cc(-c2cccs2)on1,-2%,-4%,-8%,-10,-3%,-71*
